# PubChem BioAssay (EPA / NIEHS)
# Values joined by “and” are separate entries in the source; they are usually repeats but may differ in a detail not shown here. Equal entries are not always repeated. Results filed as inconclusive are left out. Some structures have more than one record in an assay (separate samples or runs), and their calls can disagree. Active and inactive are the calls of the source. The calls were made as follows: active = hit-call score of the fitted dose curve at least 0.9, where 1 is the maximum; inconclusive = response in the unintended direction; inactive = score below 0.9.
# Target: human Peroxisome Proliferator-activated Receptor alpha (PPARa), PPARA (gene 5465) (UniProt Q07869)
# Test: NVS_NR_hPPARa: NovaScreen (NVS) Nuclear Receptor Binding Assay for human Peroxisome Proliferator-activated Receptor alpha (PPARa) (AID 2283359);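 also: activity means loss of TR-FRET signal versus DMSO baseline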
# Protocol: NVS_NR_hPPARa is a biochemical, single-readout assay that uses extracted gene-proteins in a cell-free assay. Measurements were taken 1 hour after chemical dosing in a 384-well plate.NVS_NR_hPPARa is one of one assay component(s) measured or calculated from the NVS_NR_hPPARa assay. It is designed to make measurements of fluorescent resonance energy transfer, a form of binding reporter, as detected with fluorescent resonance energy transfer signals by Time-Resolved Fluorescence Resonance Energy Transfer (TR-FRET) technology.Data from the assay component NVS_NR_hPPARa was analyzed into 1 assay endpoint. This assay endpoint, NVS_NR_hPPARa, was analyzed in the positive analysis fitting direction relative to DMSO as the negative control and baseline of activity. Using a type of binding reporter, loss-of-signal activity can be used to understand changes in the binding as they relate to the gene PPARA. Furthermore, this assay endpoint can be referred to as a primary readout, because the performed assay has only produced 1 assay endpoint. To generalize the intended target to other relatable targets, this assay endpoint is annotated to the nuclear receptor intended target family, where the subfamily is non-steroidal.
# Binding assays used specific radioligands (tritiated, iodinated) with non-radioactive competitive displacement ligands in agonist or antagonist protocols (as indicated) and various reference compounds and inhibitors to titrate specific binding to receptors and transporters. Most enzyme assays (CYPs, kinases, phosphatases, proteases, HDACs) used recombinant protein and specific substrates (fluorescence mostly, some colorimetric and radioactive) and inhibitors, followed by a biochemical separation of substrate and product. All assays for the biochemical HTS were initially run in duplicate at a single concentration (10 uM for CYP450 assays and 25 uM for all others). […] Each assay was run with positive and negative controls, and concurrent controls on every plate. The follow-up (secondary) screen tested active chemical-pairs in concentration series, as well as a few additional assays not tested in the primary screen, some selected negative inactives, and several cases re-run in the concentration series for confirmatory purposes.
# Chain of human Peroxisome Proliferator-activated Receptor alpha (PPARa), PPARA (gene 5465) (Q07869 whole entry, looked up): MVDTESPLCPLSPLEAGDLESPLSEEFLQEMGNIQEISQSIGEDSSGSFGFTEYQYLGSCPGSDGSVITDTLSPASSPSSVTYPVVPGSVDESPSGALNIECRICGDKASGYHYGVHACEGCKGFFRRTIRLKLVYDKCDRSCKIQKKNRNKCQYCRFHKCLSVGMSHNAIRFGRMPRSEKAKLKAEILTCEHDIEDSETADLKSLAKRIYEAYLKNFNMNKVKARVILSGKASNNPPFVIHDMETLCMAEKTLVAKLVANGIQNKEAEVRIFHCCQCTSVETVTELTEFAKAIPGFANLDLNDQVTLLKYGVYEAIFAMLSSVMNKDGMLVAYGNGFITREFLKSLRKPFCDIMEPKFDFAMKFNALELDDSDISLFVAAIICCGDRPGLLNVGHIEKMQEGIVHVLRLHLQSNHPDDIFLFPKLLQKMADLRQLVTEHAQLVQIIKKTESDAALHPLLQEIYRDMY
SMILES,outcome,AC50
CN(C)C(=O)Nc1ccc(Cl)c(Cl)c1,inactive,
S=C(S)NCCNC(=S)S.[Mn+2].[S-]C([S-])=NCCN=C([S-])[S-].[Zn+2],inactive,12.5 µM (active)
N[C@@H](Cc1cc(I)c(Oc2ccc(O)c(I)c2)c(I)c1)C(=O)O,inactive,27.3 µM (active) and 20 µM (active)
CC(C)(c1ccc(O)cc1)c1ccc(O)cc1,,0.105 µM (active)
C=CCOC(Cn1ccnc1)c1ccc(Cl)cc1Cl (stereo not given),inactive,
CCOC(=O)c1ccc(O)cc1,inactive,
CC(C)CCCCCCc1ccc(O)cc1,inactive,
O=C(c1ccccc1)C1CCCCC1,inactive,
